From PubChem
Only some compounds are listed: those with a hit (about 20% of all), similar ones and a draw of the others.
Shiga toxin inh: blocks Shiga toxin action in Vero cells; Vero cells, Shiga toxin protein synthesis inhibition reporter; inhibition, % at 38.7 µM; 290,000 tested, 9.2% active; AID 2315; in the data active means inhibition mostly above about 28%, no sharp cut-off; inactive means mostly below about 43%; further: 0% is about no effect
Pf growth 48h: P. falciparum growth inhibition at 48 hours (one generation); P. falciparum luciferase growth in erythrocytes, 48 h; Potency, µM (highest dose often 28.7 µM), without a hit: top-dose activity change, negative = inhibition, usual class: inhibitors; 310,000 tested, 5.9% active; further: potency means the concentration at half of the fitted maximal effect; on the % scale 0 is the no-effect control and ±100 the full control effect
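Growth was read as firefly luciferase luminescence after a 48 h, 37 C, 5% CO2 exposure of compounds to reporter-bearing P. falciparum cultures (0.1% parasitemia, 2% hematocrit final) in Albumax-supplemented RPMI 1640.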
HCMV inh: blocks human cytomegalovirus replication; HFF cells, HCMV-luciferase reporter, 72 h; active compounds read low; 410,000 tested, 4.5% active; AID 1259415; activity change, negative = inhibition, % at 57.5 µM; in the data active means activity change below about -60%; inconclusive means no clear call, values can overlap the other calls; inactive means above about -39%; further: on the % scale 0 is the no-effect control and ±100 the full control effect
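Steps: HFFs plated, 16 h 37C; compounds added; HCMV-luciferase added to MOI 1 PFU/cell; 72 h 37C; OneGlo reagent, 5 min room temperature; luminescence read, normalized to controls.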
Cycloheximide cs: counter-screen hit for Shiga toxin inhibitors, cycloheximide; cell reporter, cycloheximide protein synthesis inhibition counterscreen; max response, %; 300,000 tested, 12% active; AID 2314; in the data active means max response mostly above about 13%, no sharp cut-off; inactive means mostly below about 14%; further: read at 38.3 µM for the half of the compounds with a filed dose; 0% is about no effect
Pf growth 96h: P. falciparum growth inhibition at 96 hour, primary screen for plastid delayed-death inhibitors; Potency, µM (highest dose often 28.7 µM), for inactives: at the top dose activity change, negative = inhibition, hits mostly inhibitors; 320,000 tested, 6.9% active; P. falciparum luciferase reporter growth, 96 h; further: potency means the concentration at half of the fitted maximal effect; on the % scale 0 is the no-effect control and ±100 the full control effect
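Luminescence readout: decreased luciferase signal marks inhibited growth of reporter-expressing P. falciparum in infected red cells (2% hematocrit, 0.05% parasitemia final), exposed to compound two generations (96 h, 37 C, 5% CO2).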
The depositor's hits bear a star; i = inactive; ? = inconclusive; nt = not tested or not shown. Unless noted, the call rests on the fitted dose curve; in most records, active means well fitted inhibition curve with a large enough effect; inconclusive means small, poorly fitted or top-dose-only effect, or another doubt; inactive means no such curve, though single readings can be large or run the other way.

SMILES	Shiga toxin inh	Pf growth 48h	HCMV inh	Cycloheximide cs	Pf growth 96h
CC(C)(Oc1ccc(Cl)cc1)C(=O)N1CCN(c2ccccn2)CC1	-12.1	14.7µM*	-20.1	-4.2	nt
Cc1cccc(NC(=S)NNC(=O)c2ccc3c(c2)OCO3)c1	49.2*	0.0%	44.9	116.3*	388.5%
CCOC(=O)c1ccc(S(=O)(=O)NNC(=O)c2cccc(N(C)C)c2)cc1	34.8	19.1%	42.0	10.7	71.4%
CCn1c(/C=C/c2ccccc2[N+](=O)[O-])nc2ccccc2c1=O	27.5	-21.4%	?	11.4	?
CCOc1ccc(/C=C/C(=O)NCc2ccccc2)cc1	29.6	-27.1%	-36.5	20.3*	4.1%
Cc1nn(-c2ccccc2)c2c1C1(C(=O)N3c4c(cccc41)C(C)CC3(C)C)C(C#N)=C(N)O2 (stereo not given)	11.1	?	-5.7	1.2	nt
Cc1cc(C)nc(N2CCC(C(=O)NCc3ccccc3F)CC2)n1	-11.9	-0.4%	-12.3	-3.3	-16.9%
Cc1cc(C(F)(F)F)nc(SCC(=O)NC2CC3CCC2C3)n1 (stereo not given)	-9.2	-19.0%	-68.4*	-1.7	nt
Clc1ccc(-c2c[n+]3c(n2-c2ccccc2)SCC3)cc1	6.4	1.17µM*	?	-0.6	0.165µM*
CC(=O)Nc1cccc(NC(=O)c2cc3ccccc3o2)c1	48.9	nt	298.3	33.0*	188.0%
CC(=O)Nc1ccc(-c2nnc3n(CC(C)C)c(=O)c4ccccc4n23)cc1	nt	nt	-7.6	nt	nt
Cc1cccc(C(=O)NNC(=S)NC(=O)c2cccs2)c1	-3.4	-4.2%	-28.1	0.7	11.7µM*
C[C@H](NC(=O)Nc1cccc(C(F)(F)F)c1)C(=O)O	10.0	14.6%	-20.7	5.0	9.3%
COc1cccc2cc(C(=O)N3CCN(c4cc(C)ccc4C)CC3)c(=O)oc12	nt	nt	2.4	nt	nt
S=c1[nH]nc(COc2ccc(Cl)cc2)o1	9.9	-35.9%	?	10.7	28.5%
Cc1ccc(C)c(NC(=O)CN(C)C(=O)c2ccccc2OCc2ccccc2Cl)c1	nt	-22.6%	?	nt	?
COc1ccc(-n2c(-c3ccc(F)cc3)cnc2SCC(=O)NCc2ccco2)cc1	103.0*	?	-8.7	49.2*	nt
CCOC(=O)C1=C(CNCc2ccccc2)NC(=O)NC1c1ccc(C)cc1 (stereo not given)	nt	nt	-69.7*	nt	nt
CC(C)[C@H]1CN=C2N(C[C@H](C)NC(=O)CCC3CCCCC3)[C@H](Cc3ccc(O)cc3)CN21	12.8	11.7µM*	-38.3	-5.1	4.15µM*
CN(C)/C=C(\C(=O)c1ccccc1)c1nnnn1-c1ccccc1	4.6	11.3%	26.3	-1.9	10.1%
O=C(CSc1n[nH]c(=O)[nH]c1=O)Nc1ccc2c(c1)C(=O)c1ccccc1C2=O	67.7*	43.3%	-8.3	27.1*	25.5%
OC(CN1CCOCC1)Cn1cnc2ccccc21 (stereo not given)	-13.7	3.4%	39.4	-2.7	i
CCC[C@@H]1O[C@@H]2C[C@@H]3[C@H]4CCC5=CC(=O)C=C[C@@]5(C)[C@H]4[C@H](O)C[C@@]3(C)[C@@]2(C(=O)CO)O1	nt	10.7µM*	nt	nt	4.78µM*
O=c1c(Cl)c(NCc2ccc(F)cc2)cnn1C12CC3CC(CC(C3)C1)C2	-9.3	13.1µM*	-24.4	-3.1	28.2%
CC(C)c1ccc(C2c3[nH]c4ccccc4c3C[C@H]3C(=O)N(c4ccccc4C(=O)N4CCC[C@@H]4C(=O)O)C(=O)N23)cc1 (stereo not given in full)	8.3	9.28µM*	-13.6	-0.9	8.28µM*
SMILES	Shiga toxin inh	Pf growth 48h	HCMV inh	Cycloheximide cs	Pf growth 96h
COC(=O)c1cc2n(n1)CCN(Cc1ccccc1Cl)C2=O	-3.4	7.7%	2.8	-1.5	0.0%
COc1ccc(OC)c(CCNC(=O)Cn2nc(C)n3c(cc4sccc43)c2=O)c1	nt	nt	-0.3	nt	nt
CCOC(=O)c1cc2c(=O)n3ccccc3nc2n(CC2CCCO2)c1=NC(=O)c1ccc(C)cc1 (stereo not given)	nt	nt	-10.1	nt	nt
CN(CC(=O)N1CCN(c2ccccn2)CC1)S(=O)(=O)c1cccc2nsnc12	-11.7	-29.3%	-25.6	-5.6	9.28µM*
COc1ccc(/C=N/N=C(/N)N[N+](=O)[O-])c(OC)c1	28.9*	79.7%	171.7	28.9*	83.4%
COc1cccc(NC(=O)C2CCN(S(=O)(=O)c3ccc4[nH]c(=O)ccc4c3)CC2)c1	-5.8	?	3.4	-1.8	9.28µM*
COc1ccc(C2C(C(=O)Nc3cc(OC)c(OC)c(OC)c3)c3ccccc3C(=O)N2C)cc1 (stereo not given)	-13.1	2.08µM*	-65.9*	-3.2	15.7%
COc1ccc2c(c1)CC/C2=N\OC(=O)c1cccc(C)c1	138.6*	?	-5.5	51.9*	11.3%
